Reference: paper PMC9838217, “Structure of SALL4 zinc finger domain reveals link between AT-rich DNA binding and Okihiro syndrome”
Positions count from the first letter of the chain named.

The sequences below were run against T1, SALL4 ZFC4 WT (HT-SELEX) (Mus musculus, UniProt Q8BX22 870-940) (assay: HT-SELEX; high values mean tight binding). Conditions: protein: recombinant; vector His6-GST; dsDNA, one strand shown.
T1 sequence: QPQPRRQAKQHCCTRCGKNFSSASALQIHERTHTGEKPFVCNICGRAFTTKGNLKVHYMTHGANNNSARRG
Summary of the method: (§1)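 For each canonical k-mer, binding signal is the read fraction as fold change versus the initial random library. Data came from up to 6 triplicate cycles in which purified recombinant mouse SALL4 zinc finger cluster 4 (residues 870–940, 1 µg) was incubated 10 min at room temperature with library DNA (1.5 µg first cycle, 200 ng later) in 100 µl of 10 mM Tris–HCl pH 7.5, 50 mM NaCl, poly(dI-dC), DTT, followed by Ni2+ bead capture, PCR amplification, MiSeq sequencing and a 6-mer scan.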

Sequence	binding signal [fold-change vs cycle 0]
ACAGCT	0.616 ± 0.0411
CTTGAA	1.25 ± 0.0309
AATTGA	1.92 ± 0.0967
GTCCAC	0.374 ± 0.044
GACTGA	0.805 ± 0.0317
AAGGAC	0.805 ± 0.0174
CACTTA	1.34 ± 0.0677
AACAAG	1.28 ± 0.0479
AACCTA	1.37 ± 0.0609
GTAAGA	1.45 ± 0.0375
GGCTAC	0.316 ± 0.0371
TATGAA	3.56 ± 0.299
CTACTA	1.31 ± 0.0478
TCAAGA	1.32 ± 0.0482
AAGATC	1.25 ± 0.0866
ATACTG	1.31 ± 0.0361
CCCTTA	0.943 ± 0.0612
ACTTAA	1.95 ± 0.0715
GGAAAC	0.775 ± 0.0365
GATCTA	1.25 ± 0.0377

Sequence	binding signal [fold-change vs cycle 0]
CTGCAA	0.58 ± 0.0126
AGATCG	0.674 ± 0.0467
AATCGG	0.593 ± 0.0172
AGCTAC	0.674 ± 0.0463
AGACCC	0.415 ± 0.0196
AGGGAA	0.891 ± 0.0417
GGACGA	0.34 ± 0.0131
TCAACA	1.19 ± 0.0385
AACGCA	0.504 ± 0.0712
GAGCAA	0.613 ± 0.0271
CTAGAG	0.862 ± 0.0503
GGTCAC	0.432 ± 0.0454
ATCGAC	0.576 ± 0.0406
ATCCAA	1.28 ± 0.0363
CAAAAA	1.52 ± 0.0617
CTACAC	0.733 ± 0.0291
CGGTAC	0.362 ± 0.0117
GTCAAA	0.9908 ± 0.00315
GGGTAA	0.818 ± 0.0379
GACCAA	0.62 ± 0.021

The sequences below were run against T2, SALL4 ZFC4 R900W (HT-SELEX) (Mus musculus, UniProt Q8BX22 870-940, R900W) (assay: HT-SELEX; high values mean tight binding). Conditions: protein: recombinant; vector His6-GST; dsDNA, one strand shown.
T2 sequence: T1 sequence with R31W
Summary of the method: as §1

Sequence	binding signal [fold-change vs cycle 0]
ACAGCT	0.714 ± 0.0328
CTTGAA	1.42 ± 0.0651
AATTGA	1.88 ± 0.0991
GTCCAC	0.454 ± 0.026
GACTGA	0.959 ± 0.0214
AAGGAC	0.941 ± 0.0375
CACTTA	1.46 ± 0.0563
AACAAG	1.5 ± 0.0772
AACCTA	1.47 ± 0.0701
GTAAGA	1.6 ± 0.0704
GGCTAC	0.356 ± 0.0124
TATGAA	2.1 ± 0.116
CTACTA	1.47 ± 0.0658
TCAAGA	1.49 ± 0.0445
AAGATC	1.42 ± 0.0452
ATACTG	1.4 ± 0.0644
CCCTTA	1.06 ± 0.0532
ACTTAA	2.12 ± 0.103
GGAAAC	0.874 ± 0.0459
GATCTA	1.36 ± 0.0544

Sequence	binding signal [fold-change vs cycle 0]
CTGCAA	0.651 ± 0.015
AGATCG	0.774 ± 0.0175
AATCGG	0.657 ± 0.021
AGCTAC	0.7802 ± 0.0018
AGACCC	0.511 ± 0.0173
AGGGAA	1.01 ± 0.045
GGACGA	0.412 ± 0.0156
TCAACA	1.35 ± 0.0647
AACGCA	0.544 ± 0.00766
GAGCAA	0.69 ± 0.0379
CTAGAG	1 ± 0.0918
GGTCAC	0.512 ± 0.0261
ATCGAC	0.632 ± 0.033
ATCCAA	1.37 ± 0.0499
CAAAAA	1.38 ± 0.0576
CTACAC	0.845 ± 0.0188
CGGTAC	0.437 ± 0.0232
GTCAAA	1.12 ± 0.0182
GGGTAA	0.955 ± 0.0325
GACCAA	0.733 ± 0.0369

Each sequence was assayed against T3, SALL4 ZFC4 G921D (HT-SELEX) (Mus musculus, UniProt Q8BX22 870-940, G921D) (assay: HT-SELEX; high values mean tight binding). Conditions: protein: recombinant; vector His6-GST; dsDNA, one strand shown.
T3 sequence: T1 sequence with G52D
Summary of the method: as §1

Sequence	binding signal [fold-change vs cycle 0]
ACAGCT	0.811 ± 0.0395
CTTGAA	1.32 ± 0.0914
AATTGA	1.75 ± 0.142
GTCCAC	0.569 ± 0.0681
GACTGA	0.953 ± 0.0219
AAGGAC	0.9757 ± 0.00429
CACTTA	1.38 ± 0.0979
AACAAG	1.39 ± 0.0671
AACCTA	1.4 ± 0.0994
GTAAGA	1.42 ± 0.0981
GGCTAC	0.493 ± 0.0659
TATGAA	1.85 ± 0.171
CTACTA	1.39 ± 0.0974
TCAAGA	1.4 ± 0.0701
AAGATC	1.44 ± 0.0439
ATACTG	1.36 ± 0.0801
CCCTTA	1.02 ± 0.0595
ACTTAA	1.85 ± 0.222
GGAAAC	0.9097 ± 0.00842
GATCTA	1.41 ± 0.0811

Sequence	binding signal [fold-change vs cycle 0]
CTGCAA	0.729 ± 0.0483
AGATCG	0.926 ± 0.0361
AATCGG	0.763 ± 0.0166
AGCTAC	0.874 ± 0.026
AGACCC	0.612 ± 0.0617
AGGGAA	0.989 ± 0.0164
GGACGA	0.498 ± 0.0522
TCAACA	1.3 ± 0.0976
AACGCA	0.669 ± 0.0225
GAGCAA	0.797 ± 0.00723
CTAGAG	1.03 ± 0.068
GGTCAC	0.662 ± 0.0597
ATCGAC	0.759 ± 0.0482
ATCCAA	1.32 ± 0.0492
CAAAAA	1.35 ± 0.0641
CTACAC	0.893 ± 0.0116
CGGTAC	0.552 ± 0.049
GTCAAA	1.13 ± 0.0122
GGGTAA	0.918 ± 0.0131
GACCAA	0.845 ± 0.0391
